The values below come from PubChem BioAssay AID504863 (Sanford-Burnham Center for Chemical Genomics, 2011).

The list shows a part of the results. Values without a mark were called inactive. The source made the active and inactive calls.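 Rule for the calls: active = inhibition averaging 50% or more, tested at 20 µM; inactive = the rest.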

The test has as its system diaphorase (Clostridium kluyveri). In words: C. kluyveri diaphorase inhibition, resazurin coupling – biochemical, fluorescence intensity, 30 µM NADPH, counter-screen for P. falciparum G6PD inhibitor project, confirmation (AID 504863).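 Note: 0% = DMSO with enzyme and 100% = DMSO wells lacking diaphorase.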 As to conditions: Diaphorase/resazurin coupled assay, resorufin fluorescence, at 20 µM, active compounds read high. A general note: Alamar Blue is a resazurin reagent that responds to reducing activity.
Turning to `COc1cccc(C(=O)Nc2nnc(S(=O)(=O)N(C)c3ccccc3)s2)c1`, the inhibition was 56.8% (active).
Then `Cc1cccc(C(=O)Nc2nnc(S(=O)(=O)N3CCCCCC3)s2)c1`, with 36.1%; and `CCSc1nnc(NC(=O)c2ccc(C)cc2)s1`, with 56.5% (active).
On to `O=c1[nH]c2ccccc2n2c(-c3ccccc3)nnc12`, for which the inhibition is 15.9%.
Next, `CCN(CC)c1ccc2oc(=O)c(C)nc2c1`: 62.5% (active); `COc1ccc(CC(=O)NCC(=O)N/N=C/c2cc(Br)ccc2OC)cc1`: 70.8% (active).
Then `OCCN1CCN(C(=S)c2ccc(-c3ccccc3)cc2)CC1`, with 2.65%.
In the case of `COc1cccc(C(=O)Nc2nnc(S(=O)(=O)N3CCOCC3)s2)c1`, the inhibition is 54.9% (active).
Then `COc1cccc(C(=O)Nc2nnc(S(=O)(=O)N3CCCCC3)s2)c1`, with 57% (active); and `C=CCc1ccccc1OCC(=O)N/N=C/c1ccccc1OCC`, with 43.5%.
Then `O=C(NC1=CC(=O)c2ccccc2C1=O)c1ccccc1`, with 60.6% (active); and `O=C(CN1CCN(c2ccc(O)cc2)CC1)Nc1cc(S(=O)(=O)N2CCOCC2)ccc1Cl`, with 7.17%.
Take `c1ccc(-c2cn3c(n2)CCc2ccc4cccnc4c2-3)cc1`: the inhibition was 45%.
Then `CC(C)(C)NC(=O)COc1ccc(CNc2ccc3[nH]c(=O)[nH]c3c2)cc1`, with 12.2%; and `Cc1ccc(/C=C/C(=O)Nc2ccc([N+](=O)[O-])c(NC(=O)/C=C/c3ccc(C)o3)c2)o1`, with -7.03%; and `Cc1ccnc(-n2sc3ccccc3c2=O)n1`, with -26.9%.

The inhibition is the relative decrease from the control value, in per cent.
